Test results reported in PubChem BioAssay AID602261 (Sanford-Burnham Center for Chemical Genomics, 2012).
About 2,400 (0.67%) of roughly 360,000 compounds were called active. Many of the other results were omitted from the sample, so actives are more common in it than they were. A number with no mark means an inactive call.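 Rule for the calls: active = compounds whose normalised, plate-corrected inhibition of enzyme fluorescence in the single-dose primary screen is 50% or more; inactive = the rest.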

Biological target: Fatty acid synthase (Homo sapiens) (UniProt P49327)
Test: inhibition of human FAS-TE enzyme activity – biochemical, fluorescence intensity, uHTS, primary screen (AID 602261);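 note: 0% = DMSO with enzyme and 100% = substrate without enzyme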
Details: recombinant FAS-TE, OMFH fluorogenic substrate, fluorescence endpoint; at 15 µM; stronger effect = higher value

Fatty acid synthase (Homo sapiens), sequence (P49327 whole entry, looked up): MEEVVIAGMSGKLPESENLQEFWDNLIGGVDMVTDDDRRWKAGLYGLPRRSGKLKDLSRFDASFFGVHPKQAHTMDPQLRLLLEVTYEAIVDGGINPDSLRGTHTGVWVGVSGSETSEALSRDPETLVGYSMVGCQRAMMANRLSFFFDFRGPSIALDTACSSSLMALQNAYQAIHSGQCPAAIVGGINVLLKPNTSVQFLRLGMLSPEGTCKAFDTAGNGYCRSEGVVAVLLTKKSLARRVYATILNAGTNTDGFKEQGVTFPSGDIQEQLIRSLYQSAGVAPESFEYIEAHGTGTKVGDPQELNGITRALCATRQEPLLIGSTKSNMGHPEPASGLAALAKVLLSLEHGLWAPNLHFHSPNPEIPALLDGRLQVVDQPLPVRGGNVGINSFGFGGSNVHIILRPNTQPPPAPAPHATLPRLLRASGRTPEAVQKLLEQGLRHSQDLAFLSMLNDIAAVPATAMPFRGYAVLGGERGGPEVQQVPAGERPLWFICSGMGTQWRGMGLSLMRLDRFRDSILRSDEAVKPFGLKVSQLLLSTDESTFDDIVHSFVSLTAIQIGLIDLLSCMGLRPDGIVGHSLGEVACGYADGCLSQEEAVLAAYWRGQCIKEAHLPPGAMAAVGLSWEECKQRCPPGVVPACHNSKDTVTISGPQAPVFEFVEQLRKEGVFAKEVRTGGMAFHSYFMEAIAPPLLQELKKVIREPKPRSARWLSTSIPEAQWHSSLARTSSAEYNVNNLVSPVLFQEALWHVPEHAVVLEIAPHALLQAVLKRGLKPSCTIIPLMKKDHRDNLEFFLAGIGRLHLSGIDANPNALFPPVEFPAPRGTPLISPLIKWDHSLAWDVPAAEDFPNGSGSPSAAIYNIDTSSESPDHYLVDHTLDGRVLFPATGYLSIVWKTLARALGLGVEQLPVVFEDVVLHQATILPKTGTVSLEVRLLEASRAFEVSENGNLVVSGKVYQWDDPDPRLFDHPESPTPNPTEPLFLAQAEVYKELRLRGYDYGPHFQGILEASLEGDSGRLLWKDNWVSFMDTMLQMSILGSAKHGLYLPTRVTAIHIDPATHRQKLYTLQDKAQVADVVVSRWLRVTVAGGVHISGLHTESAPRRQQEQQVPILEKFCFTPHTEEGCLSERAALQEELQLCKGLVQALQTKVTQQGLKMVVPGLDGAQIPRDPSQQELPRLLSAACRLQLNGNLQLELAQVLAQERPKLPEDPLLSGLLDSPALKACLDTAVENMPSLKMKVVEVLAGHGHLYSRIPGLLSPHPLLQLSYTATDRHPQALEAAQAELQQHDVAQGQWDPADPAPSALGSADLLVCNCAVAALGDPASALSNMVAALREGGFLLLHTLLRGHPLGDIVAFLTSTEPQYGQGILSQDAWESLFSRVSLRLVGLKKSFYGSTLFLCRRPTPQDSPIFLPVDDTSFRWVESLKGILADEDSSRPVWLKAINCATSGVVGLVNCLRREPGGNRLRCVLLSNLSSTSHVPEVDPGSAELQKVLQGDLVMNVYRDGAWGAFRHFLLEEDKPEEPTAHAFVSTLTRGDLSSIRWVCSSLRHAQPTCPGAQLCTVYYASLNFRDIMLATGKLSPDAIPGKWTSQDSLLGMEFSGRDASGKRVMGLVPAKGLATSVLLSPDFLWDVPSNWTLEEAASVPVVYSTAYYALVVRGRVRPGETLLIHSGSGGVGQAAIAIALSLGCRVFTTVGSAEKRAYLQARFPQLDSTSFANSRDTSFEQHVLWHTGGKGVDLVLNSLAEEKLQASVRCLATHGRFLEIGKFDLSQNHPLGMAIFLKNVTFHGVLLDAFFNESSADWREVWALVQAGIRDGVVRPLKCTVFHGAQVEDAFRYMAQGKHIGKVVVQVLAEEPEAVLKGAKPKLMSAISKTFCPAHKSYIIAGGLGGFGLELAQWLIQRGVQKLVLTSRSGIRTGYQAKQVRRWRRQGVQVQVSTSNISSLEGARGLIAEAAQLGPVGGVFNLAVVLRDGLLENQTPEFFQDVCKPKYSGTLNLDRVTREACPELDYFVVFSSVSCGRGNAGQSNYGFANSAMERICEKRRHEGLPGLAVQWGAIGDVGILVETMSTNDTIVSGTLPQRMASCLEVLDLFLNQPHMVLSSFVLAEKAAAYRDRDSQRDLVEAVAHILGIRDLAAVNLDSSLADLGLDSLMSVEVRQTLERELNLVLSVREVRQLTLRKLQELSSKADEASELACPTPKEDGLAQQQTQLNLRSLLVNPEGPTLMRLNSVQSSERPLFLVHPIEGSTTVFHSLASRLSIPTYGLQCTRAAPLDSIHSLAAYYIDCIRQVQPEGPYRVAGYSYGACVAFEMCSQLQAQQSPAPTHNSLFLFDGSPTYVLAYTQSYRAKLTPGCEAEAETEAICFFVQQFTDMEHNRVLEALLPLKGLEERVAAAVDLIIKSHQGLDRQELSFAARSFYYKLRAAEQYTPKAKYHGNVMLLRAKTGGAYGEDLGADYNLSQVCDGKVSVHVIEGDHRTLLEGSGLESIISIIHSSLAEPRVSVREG

SMILES | inhibition
COC(=O)c1c(NC(=O)CN2CCN(S(=O)(=O)c3ccccc3[N+](=O)[O-])CC2)sc2c1CCC(C)C2 (stereo not given) | 38.1%
CCN(CC)C(CNC(=O)CSc1nnnn1-c1cccc(F)c1)c1ccco1 (stereo not given) | -1.2%
O=C(CCC1CCCCC1)Nc1cc(C(F)(F)F)ccc1N1CCOCC1 | 34.3%
COC(=O)CCCCC1=CCC2C(=O)C=C(O)C2C1 (stereo not given) | -0.8%
Cc1ccc(S(=O)(=O)N2CCN(C)CC2)cc1C(=O)NC1CCCCC1 | -7%
COC(=O)c1cc(C(=O)NC(C)C2CC3CCC2C3)cc([N+](=O)[O-])c1 (stereo not given) | 50.5% (active)
Cc1nn(CCOc2ccc(Br)cc2)c(C)c1[N+](=O)[O-] | 62.3% (active)
Cc1cc(Nc2cccc(F)c2)n2ncnc2n1 | -2.8%
Cc1cccc(N2C(=O)N3[C@H](c4ccc(F)cc4)[C@@H]4C(=O)N(C5CCCCC5)C(=O)[C@@H]4[C@]3(Cc3ccccc3)C2=O)c1 | 90.1% (active)
Cc1nn(Cc2ccc(F)cc2)c(C)c1NC(=O)c1noc2c1CCc1ccccc1-2 | 17.6%
O=C1NC(Cc2ccccc2)c2nc3ccc(Br)cc3c(=O)n2-c2cc3ccccc3cc21 (stereo not given) | 84.7% (active)
CCC(C)N(C(=O)CSc1ncnc2c1cnn2-c1ccccc1)C1CCS(=O)(=O)C1 (stereo not given) | 22.1%
Cc1cc(C)n2nc(CNS(=O)(=O)c3c(F)c(F)c(F)c(F)c3F)nc2n1 | 12.1%
Cc1ccc(NC(=O)c2nc[nH]c2C(=O)N[C@@H](CCCCNC(=O)OC(C)(C)C)C(=O)OC(C)(C)C)cc1 | 75.3% (active)
Cc1cccc(N=C2SC(C)CN2C(=O)CN2C(=O)NC3(CCCC3)C2=O)c1 (stereo not given) | 3.9%
COC1C(CO)OC(n2cnc3c(=S)nc(N)[nH]c32)C1O (stereo not given) | -3.8%
CCOc1cc(/C=N/NC(=O)OC)ccc1OCCSc1ccc(Cl)cc1 | -4.3%
CCCCCc1c(Cc2ccccc2)ncn1CCc1ccccc1OC | 11%
O=C1C2N=NN(CC(=O)N3N=C(c4cccc5ccccc45)CC3c3ccccc3)C2C(=O)N1c1ccccc1 (stereo not given) | 84.2% (active)
COc1cc(-c2n[nH]c(=S)n2Cc2ccccc2)cc(OC)c1OC | -3.4%
Cc1cc([N+](=O)[O-])nn1Cc1ccc(F)cc1 | -0.9%
CCN1C(=O)[C@H]2[C@@H](c3ccc(-c4ccc(F)cc4)cc3)N[C@@](Cc3ccccc3)(C(=O)OC)[C@H]2C1=O | 65.3% (active)
O=c1oc(-c2ccco2)nc2sc3c(c12)CCCCC3 | 59.2% (active)
CCN1C(=O)[C@H]2[C@@H](c3ccc(-c4ccc(OC)cc4)cc3)N[C@@](Cc3ccccc3)(C(=O)OC)[C@H]2C1=O | 39.2%
CC(C)(C)OC(=O)NCCCCCNC(=O)c1nc[nH]c1C(=O)NCc1ccccc1 | 8.2%
COc1ccccc1-n1cnc2cc(NS(=O)(=O)c3ccccc3)ccc21 | 0.1%
COc1ccc(-c2cc(NC=O)c3ncc(-c4ccccc4)n3c2)cc1OC | 28.3%
NS(=O)(=O)c1cccc(NC(=O)COC(=O)c2cc([N+](=O)[O-])ccc2N2CCCC2)c1 | 26.9%

SMILES | inhibition
COc1ccc(NC(=O)CNc2cc(S(=O)(=O)N3CCOCC3)ccc2N2CCOCC2)c(OC)c1 | -2.5%
COc1ccc(-c2nc3cnccn3c2NC(C)(C)CC(C)(C)C)cc1O | 55% (active)
CCCn1c(N)c(C(=O)CSc2nc3ccccc3c(=O)n2-c2ccc(OC)cc2)c(=O)[nH]c1=O | -0.6%
COc1ccccc1C(=O)N(C1=NC(C)CS1)c1ccc(Cl)cc1 (stereo not given) | 6.9%
CC(C)(C)NC(=O)NC(=O)COC(=O)Cc1ccc(Cl)cc1Cl | 69.5% (active)
O=C(CCl)Nc1ccc(Sc2ccc(NC(=O)CCl)cc2)cc1 | 2.8%
COc1ccc([N+](=O)[O-])cc1NC(=O)c1ccc(N(Cc2ccccc2C)S(C)(=O)=O)cc1 | 62.6% (active)
COc1cccc(CNS(=O)(=O)c2cc3c(cc2C)n(C)c(=O)c(=O)n3C)c1 | -4.2%
O=C(c1[nH]ncc1-c1ccc(Cl)cc1)C1CO1 (stereo not given) | -22%
C[n+]1cc(-c2ccccc2)oc1-c1ccccc1 | -4.9%
O=C1N(c2ccc(Cl)cc2)C(c2ccc(Cl)cc2)N2CCCN12 (stereo not given) | 21.3%
CCOc1ccc(Nc2nc(Cl)nc(N3CCN(c4ccc(OC)cc4)CC3)n2)cc1 | 57.9% (active)
CCC(C)(C)NC(=O)c1cc([N+](=O)[O-])ccc1N1CCCCC1 | 9.2%
COCC(=O)N(C)C[C@H]1Oc2cc(Br)ccc2S(=O)(=O)N([C@H](C)CO)C[C@H]1C | -6%
O=C(CCCl)Nc1ccc(S(=O)(=O)NCc2ccco2)cc1 | -1.3%
COc1ccccc1CNC(=O)CCCn1c(=O)c2ccccc2n(CC(=O)NC2CCCC2)c1=O | -7.6%
CC(C)(C)c1ccc(/C=C/C(=O)NC2CCS(=O)(=O)C2)cc1 (stereo not given) | -0.6%
Cc1noc(C)c1NC(=O)Nc1cccc2c1O[C@H](CN(C)C(=O)Nc1ccccc1)[C@@H](C)CN([C@H](C)CO)C2=O | 55.4% (active)
O=C1CCC/C(=N\NC(=O)NC2CCCCC2)C1 | -1%
CCOC(=O)c1cc(-c2ccc(F)cc2)n(CC(=O)NCc2ccccn2)c1C | -7.6%
CC(C)CN(C(=O)CSc1ncnc2sccc12)C1CCS(=O)(=O)C1 (stereo not given) | -7.9%
COc1ccc(/C=C(/NC(=O)c2ccco2)C(=O)Nc2ccc(C(C)=O)cc2)cc1 | -1.1%
O=c1ccc2c(-c3ccccc3S(=O)(=O)O)c3ccc(O)c(O)c3oc-2c1O | 54.8% (active)
Cn1c(=O)n(C)c2cc(NS(=O)(=O)c3ccc(F)cc3)ccc21 | -7.3%
C=C(Cl)COC(=O)C1C2C=CC(C2)C1C(=O)O (stereo not given) | -6.6%
COc1ccc(CN2[C@@H](CC(=O)O)c3cc(F)ccc3S2(=O)=O)cc1 | -9.9%
O=C(Cc1ccc([N+](=O)[O-])cc1)NCCc1ccc2c(c1)OCO2 | 18.8%
